These results are taken from PubChem BioAssay.

The target in one assay is Albumin (Bos taurus) (UniProt P02769). Kind of assay: bovine serum albumin binders on microarray, profiling panel, artefact control for SMM control protein annotation, biochemical, small-molecule microarray, Alexa647 label, 635/667 nm fluorescence (AID 1118).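 Note: score merges 667 nm emission intensity and signal-to-noise per printed compound spot.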 The settings on record: BSA-A647 binding, fluorescence 635 nm, higher = more signal.
Assay [1] is described as follows: small-molecule microarray binders of probe aXIP, primary screen, biochemical, NeuroSMM set, 635/667 nm fluorescence (AID 1119).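 Note: probe is the protein aXip251-270 applied at 1 µg/mL to compound-printed slides; binding of probe to printed compounds measured as 667 nm fluorescence plus signal to noise.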 Particulars: higher = more signal, called active from +8 up or from −8 down.
Assay [2] can be described thus: small-molecule binders of probe aNOTCH3, primary screen, biochemical, small-molecule microarray, 635/667 nm fluorescence (AID 1120).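 Note: probe is a biotin-tagged antibody raised against NOTCH3 rather than NOTCH3 protein; score merges spot fluorescence near 667 nm with spot signal to noise.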 Particulars: higher = more signal.
Assay [3] is described as follows: small-molecule binders of probe aNOTCH2, primary screen, biochemical, small-molecule microarray, 635/667 nm fluorescence (AID 1121).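 Note: score merges feature fluorescence read at 667 nm with its signal to noise.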 Particulars: higher = more signal.
Assay [4] has as its target Carbonic anhydrase 2 (Homo sapiens) (UniProt P00918). Briefly: CAII small-molecule binders, profiling panel, biochemical, small-molecule microarray, Alexa647-labelled CAII (AID 1122). The settings on record: CAII-A647 binding fluorescence, higher = more signal.
Assay [5] is described as follows: COS7 lysate on small-molecule microarray, probe aHis, 635 nm (AID 1123).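 Note: z-score combines 667nm fluorescence intensity with signal-to-noise per printed compound spot.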 Particulars: COS7 cell lysate, fluorescence, higher = more signal.
Assay [6] is described as follows: compound binding in COS7 lysate, probe aLAP1, primary screen, cell lysate, small-molecule microarray (AID 1124).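 Note: lysate comes from COS7 cells expressing LAP1 and is applied at 0.3 µg/mL; score merges spot fluorescence near 667 nm with signal-to-noise over triplicate slides.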 Particulars: probe aLAP1, fluorescence, higher = more signal.
The test system of another assay is Sam68 (KHDRBS1). Kind of assay: Sam68 small-molecule binders, primary screen, biochemical, small-molecule microarray, 635 nm fluorescence (AID 1125).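 Note: score merges 667 nm channel intensity with signal to noise over triplicate slides.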 The settings on record: small-molecule microarray binding, higher = more signal.
For assay [7], the system named is Chordin-like protein 2 (CHRDL2). Briefly: CHRDL2 small-molecule binders, primary screen, biochemical, small-molecule microarray, 635 nm fluorescence (AID 1126).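 Note: printed compound slides probed with Chrdl2 protein at 4 µg/mL for 1 h at 4 C; score merges 667 nm emission intensity with signal to noise over three replicate slides.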 The settings on record: small-molecule microarray binding, fluorescence 635 nm; higher = more signal.
Assay [8] deals with Concanavalin-A (Canavalia ensiformis) (UniProt P02866). Kind of assay: ConA small-molecule binders, primary screen, artefact control for SMM control protein annotation, biochemical, small-molecule microarray, Alexa647 label, 635 nm (AID 1127).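 Note: z combines 667 nm emission intensity with signal-to-noise across three replicate slides.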 Particulars: ConA-A647 binding fluorescence, higher = more signal.

Activity calls are given as the source filed them.

Sequence of Concanavalin-A (Canavalia ensiformis) (P02866 whole entry, looked up): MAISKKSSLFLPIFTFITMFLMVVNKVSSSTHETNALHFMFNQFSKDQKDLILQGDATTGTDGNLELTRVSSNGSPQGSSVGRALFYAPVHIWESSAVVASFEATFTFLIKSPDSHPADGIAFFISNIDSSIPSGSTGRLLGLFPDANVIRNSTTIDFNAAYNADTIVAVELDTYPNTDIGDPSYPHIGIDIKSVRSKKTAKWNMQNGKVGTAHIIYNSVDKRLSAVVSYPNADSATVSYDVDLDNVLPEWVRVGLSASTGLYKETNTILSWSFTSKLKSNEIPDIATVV
Sequence of Albumin (Bos taurus) (P02769 whole entry, looked up): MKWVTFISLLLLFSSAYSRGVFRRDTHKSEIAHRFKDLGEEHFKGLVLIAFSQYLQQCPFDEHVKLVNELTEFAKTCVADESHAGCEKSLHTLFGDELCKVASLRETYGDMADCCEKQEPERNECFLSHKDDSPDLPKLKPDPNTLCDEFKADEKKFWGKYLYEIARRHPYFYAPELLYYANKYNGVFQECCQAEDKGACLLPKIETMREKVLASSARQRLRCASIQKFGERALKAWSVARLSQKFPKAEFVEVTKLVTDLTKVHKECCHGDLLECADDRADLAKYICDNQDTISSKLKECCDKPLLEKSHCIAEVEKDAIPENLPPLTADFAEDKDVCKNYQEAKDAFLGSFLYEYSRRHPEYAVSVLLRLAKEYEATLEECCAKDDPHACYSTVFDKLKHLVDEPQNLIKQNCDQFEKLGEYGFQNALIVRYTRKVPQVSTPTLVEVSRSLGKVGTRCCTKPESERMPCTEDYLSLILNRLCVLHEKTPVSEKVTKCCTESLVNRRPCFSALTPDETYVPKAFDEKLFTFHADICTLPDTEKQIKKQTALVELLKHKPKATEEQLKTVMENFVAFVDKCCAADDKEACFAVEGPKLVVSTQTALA

`CC(C)C(=C=CC[C@H](O)c1ccccc1OCCO)C[C@H](O)c1cc(Cl)cc(Cl)c1O`: the composite z-score was 0.791 in the assay with Albumin (Bos taurus); 0.141 in assay [2]; -0.106 in assay [3]; 0.664 in assay [4]; 1.48 in assay [5]; 0.114 in assay [6]. For the same molecule, the composite z-score with Sam68 (KHDRBS1) is 1.31; in [7] it was -0.114; in [8] it was 1.14. Also, the composite Z-score in assay [1] is -0.275 (inactive).

Regarding `CC(C)NC(=O)[C@@]1(c2ccc([N+](=O)[O-])cc2)CC(=O)N(CC23CC4CC(CC(C4)C2)C3)[C@@H]1c1ccc(CO)cc1`, the composite z-score with Albumin (Bos taurus) stood at 0.0436; in [2], 1.07; in assay [3], 0.427; in assay [4], 0.195; in assay [5], 2.79; in [6] it was 0.885. In addition, the composite z-score in the assay on Sam68 (KHDRBS1) was 1.29; in [7] it was 1.21; in [8], 1.12. Further, the composite Z-score in assay [1] is 0.655 (inactive).

Regarding `COCCn1c(C(=O)N(C)C)cc2c1C[C@H]1CN(C(=O)c3ccccc3)[C@@](Cc3ccc(OC)cc3)(C(=O)OC)[C@@H]21`, the composite z-score with Albumin (Bos taurus) was found to be 0.507; in [2], 0.32; in assay [3] it was 0.0323; in [4], 0.659; in assay [5], 2.94; in [6] it was 0.294. Further, the results for the composite z-score (in the assay on Sam68 (KHDRBS1); in assay [7]; in assay [8]) were 0.914, -0.545 and 0.732, respectively. For the same molecule, the composite Z-score in [1] is -0.0775 (inactive).

As for `Cc1ccc(S[C@]2(C(=O)NCc3ccccc3)CC(=O)N(Cc3ccccc3C(F)(F)F)[C@@H]2c2ccc(CO)cc2)cc1`, the composite z-score is -0.17 in the assay with Albumin (Bos taurus); -0.413 in assay [2]; 0.0022 in assay [3]; -0.333 in [4]; 0.397 in [5]; -0.618 in assay [6]. The composite z-score in the assay with Sam68 (KHDRBS1) is 0.199; in assay [7] it was -1.77; in [8], -0.586. The composite Z-score in assay [1] is 0.131 (inactive).

Take `CCCCC(=C=CC[C@H](O)c1ccc(CO)o1)CCO`: the composite z-score in the assay with Albumin (Bos taurus) was 0.86; in [2], -0.0544; in assay [3] it was -0.0404; in [4], 0.54; in assay [5], 0.143; in assay [6], -0.311. In addition, the composite z-score in the assay on Sam68 (KHDRBS1) stood at 0.864; in [7] it was 0.386; in assay [8], 0.689. In addition, the composite Z-score in assay [1] is -0.334 (inactive).

In the case of `COCC(=C=CC[C@H](O)c1ccccc1OCCO)C[C@H](O)COCc1ccccc1`, the composite z-score with Albumin (Bos taurus) is 0.816; in assay [2], 0.304; in assay [3] it was -0.148; in [4], 0.505; in assay [5], 2.08; in [6], 1.81. In addition, the composite z-score in the assay with Sam68 (KHDRBS1) is 1.14; in assay [7], 0.0973; in assay [8], 0.245. The composite Z-score in assay [1] is 0.0117 (inactive).

As for `CC(=O)NCCCC[C@@H]1NC(=O)[C@H]2C[C@@H](C(=O)NCCCCCCNC(=O)CS)[C@@H](c3cccc(OCCO)c3)N2C1=O`, the composite z-score with Albumin (Bos taurus) was -0.637; in [2], -0.0647; in assay [3], -0.108; in assay [4] it was 0.592; in assay [5], 1.84; in [6] it was 0.537. In addition, the composite z-score in the assay on Sam68 (KHDRBS1) is 1.28; in [7] it was 0.487; in assay [8] it was 0.447. Further, in assay [1], the composite Z-score was 0.381 (inactive).

`O=C1O[C@H](c2ccccc2)[C@H](c2ccccc2)N2[C@H]1[C@@H](C(=O)N1CCN(c3ncccn3)CC1)[C@]1(C(=O)Nc3ccc(C#CCCO)cc31)[C@H]2c1ccc(O)cc1`: the composite z-score was 0.627 with Albumin (Bos taurus); 0.171 in assay [2]; -0.11 in assay [3]; 0.413 in assay [4]; 1.88 in [5]; 0.608 in assay [6]. Also, the composite z-score with Sam68 (KHDRBS1) is 0.574; in assay [7] it was 0.0231; in [8] it was 1.01. Also, the composite Z-score in assay [1] was -0.777 (inactive).

For `C=C(/C(=C/C[C@@H](OC(C)=O)c1cccc(OCCO)c1)c1cnc2ccccc2c1)C(C)C`, the composite z-score was 0.286 in the assay with Albumin (Bos taurus); -0.0787 in assay [2]; -0.124 in [3]; 0.803 in [4]; 1.26 in assay [5]; -0.149 in [6]. The composite z-score in the assay on Sam68 (KHDRBS1) came out at 0.869; in assay [7], 1.38; in assay [8], 0.629. The composite Z-score in assay [1] is 0.19 (inactive).

Regarding `CCCCCCc1nc(-c2ccc(-c3ccc(Cl)c(Cl)c3)o2)cc2c1[Si](C(C)C)(C(C)C)OC2`, the composite z-score was 0.521 with Albumin (Bos taurus); -0.261 in assay [2]; -0.156 in assay [3]; -0.216 in assay [4]; 0.445 in assay [5]; -0.389 in assay [6]. In addition, the composite z-score in the assay on Sam68 (KHDRBS1) was -0.248; in assay [7] it was -0.834; in [8], -0.48. Besides, the composite Z-score in assay [1] is -0.935 (inactive).

As to `COC(=O)C(CC#Cc1ccc2c(c1)[C@]1(C(=O)N2)[C@H](c2ccc(OCCO)cc2)N2[C@H](c3ccccc3)[C@H](c3ccccc3)OC(=O)[C@H]2[C@@H]1C(=O)N1CCCCCCC1)C(=O)OC`, the composite z-score with Albumin (Bos taurus) was 0.576; in [2], 1.75; in assay [3] it was 0.967; in assay [4] it was 0.933; in [5], 3.5; in [6], 1.65. For the same molecule, the composite z-score in the assay with Sam68 (KHDRBS1) turned out to be 1.3; in assay [7], 1.52; in assay [8] it was 1.21. Besides, the composite Z-score in assay [1] was 4.71 (inactive).

In the case of `COc1ccc(CCNC(=O)[C@@H]2c3ccccc3C(=O)N(Cc3ccccc3OC)[C@H]2c2ccc(CO)cc2)cc1`, the composite z-score is 0.454 with Albumin (Bos taurus); -0.176 in assay [2]; -0.0068 in assay [3]; 0.533 in [4]; 1.59 in assay [5]; 0.886 in assay [6]. Also, the composite z-score with Sam68 (KHDRBS1) is 1.28; in assay [7] it was -0.246; in assay [8] it was 0.792. Also, in assay [1], the composite Z-score was 0.511 (inactive).

With `CCOc1cc(C(O)C2C=CC3C(=O)N(c4ccccc4)C(=O)C3N2Nc2ccccc2F)ccc1O` (stereo not given), the composite z-score with Albumin (Bos taurus) turned out to be 0.799; in assay [2] it was 0.533; in assay [3], 0.433; in assay [4], 0.826; in [5], 2.75; in assay [6] it was 0.0411. Also, the composite z-score came to 0.339 with Sam68 (KHDRBS1), 0.0988 in assay [7] and 0.666 in [8]. The composite Z-score in assay [1] is -0.209 (inactive).

As to `COC(=O)[C@]1(Cc2ccccc2)N=C(c2ccc(OCCCO)cc2)O[C@@H]1c1ccccc1CN=[N+]=[N-]`, the composite z-score in the assay with Albumin (Bos taurus) was -0.847; in assay [2], 0.0259; in assay [3], -0.0017; in [4] it was 0.403; in assay [5], 1.98; in assay [6] it was -0.0103. Besides, the composite z-score in the assay with Sam68 (KHDRBS1) worked out at 0.745; in assay [7] it was 0.214; in [8], 0.656. Further, in assay [1], the composite Z-score is 0.384 (inactive).

On to `COC(=O)[C@@]1(Cc2ccccc2)[C@H]2c3cc(C(=O)N(C)C)n(Cc4ccc(C(F)(F)F)nc4)c3C[C@H]2CN1C(=O)c1ccccc1`, for which the composite z-score came to 0.463 with Albumin (Bos taurus); 0.39 in assay [2]; 0.329 in assay [3]; 0.849 in assay [4]; 3.31 in assay [5]; 0.427 in [6]. Moreover, the composite z-score in the assay with Sam68 (KHDRBS1) is 1.3; in assay [7], -0.43; in assay [8], 0.715. For the same molecule, the composite Z-score in assay [1] is -0.031 (inactive).

For the molecule `COc1ccc([Si](C)(C)[C@@H]2[C@@H](CC(=O)N3CCC[C@H]3CO)O[C@]3(C(=O)N(Cc4cccc(N5CCCCC5=O)c4)c4ccccc43)[C@H]2C)cc1`, the composite z-score with Albumin (Bos taurus) was -0.101; in [2], -0.0098; in assay [3] it was -0.127; in [4] it was 0.583; in [5], 1.97; in assay [6], 0.433. Besides, the figures for the composite z-score (in the assay with Sam68 (KHDRBS1); in assay [7]; in assay [8]) were 1.07, 0.781 and 1.11, respectively. In addition, in assay [1], the composite Z-score was 1.39 (inactive).
